# Screens: PubChem, National Center for Advancing Translational Sciences (NCATS)
# Cruzain inh noDet: inhibitors of Trypanosoma cruzi cruzain without detergent; Potency, µM, for the others: max response, negative = inhibition, actives largely listed as inhibitors; purified cruzain, Z-FR-AMC fluorescence, no detergent; 200,000 compounds, 2.3% hits;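 further: plate controls were enzyme without inhibitor for no effect and buffer without enzyme for full effect; nearly all actives have a fitted effect of over 40% in size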
# Target sequence (P25779 123-467 limits assumed): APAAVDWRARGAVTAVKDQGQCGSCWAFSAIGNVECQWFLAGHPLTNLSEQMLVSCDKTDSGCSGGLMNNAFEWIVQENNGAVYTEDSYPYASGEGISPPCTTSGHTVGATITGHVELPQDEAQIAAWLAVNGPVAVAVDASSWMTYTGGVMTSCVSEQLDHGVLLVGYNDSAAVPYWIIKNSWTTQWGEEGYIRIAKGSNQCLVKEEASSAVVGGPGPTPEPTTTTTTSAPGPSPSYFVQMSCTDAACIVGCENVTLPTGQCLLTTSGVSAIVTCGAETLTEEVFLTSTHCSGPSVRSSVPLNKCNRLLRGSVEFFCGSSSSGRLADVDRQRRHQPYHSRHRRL
#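 Detergent-free condition (0.00005% Triton X-100) in acetate buffer pH 5.5 with DTT. 1.5 nM enzyme and compound were pre-mixed 15 min, then 2 uM Z-FR-AMC substrate added; reaction progress from fluorescence change between first and third reads (60 s).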
# Cruzain Triton: blocks cruzain activity in presence of Triton detergent | P25779 | purified cruzain, Z-FR-AMC fluorescence, 0.01% Triton | Potency, µM, inactives show max response, negative = inhibition, actives largely listed as inhibitors | 200,000 compounds, 0.43% hits;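 further: plate controls were neutral wells for no effect and buffer without enzyme for full effect; nearly all actives have a fitted effect of over 40% in size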
#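 Detergent-containing run (0.01% Triton X-100) in acetate buffer pH 5.5 with 5 mM DTT: enzyme at 1.5 nM final, 15 min compound preincubation at room temperature, then 2 uM Z-FR-AMC substrate. Activity taken as 60 s fluorescence increase at 360/450 nm.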
# Starred values were filed as active, the others as inactive; ? = inconclusive. A selection: hits, their analogues and other compounds. The true share with any hit is near 2.4%. The call rests on the fitted dose curve; in most records, active means well fitted curve in the direction sought with a large enough effect; inconclusive means small, poorly fitted or top-dose-only effect, or another doubt; inactive means no such curve, though single readings can be large; an effect the other way counts as inactive or inconclusive. Potency means the concentration at half of the fitted maximal effect.
SMILES,Cruzain inh noDet,Cruzain Triton
COc1ccc(/C=C2\SC(=S)N(CC(=O)Nc3nnc(C)s3)C2=O)cc1,16µM*,-14%
Nc1nc(SCC(=O)NCc2ccccc2Cl)[nH]c(=O)c1NC(=O)c1ccccc1F,?,3%
COc1cccc2c1cc1c(=O)n(CC(=O)N3CCN(c4ccc(Cl)cc4)CC3)nc(C)n12,32%,4%
CCc1c2c(nc3cccc(OC)c13)OC(CC)C2 (stereo not given),1%,0%
CN1/C(=C\C(=O)COC(=O)CNC(=O)c2ccc3ccccc3c2)C(C)(C)c2ccccc21,25µM*,-24%
Cc1cc(Nc2ccc(Br)c(C)c2)n2nc(-c3ccco3)nc2n1,-10%,-10%
Cc1ccc(C(=O)O[C@H](C(=O)O)[C@@H](OC(=O)c2ccc(C)cc2)C(=O)O)cc1 (tested in a mixture with another compound),-4%,-4%
CC(C)COc1ccc(C(=O)Nc2scc(-c3ccc(Br)cc3)c2C(=O)OC(C)C)cc1,-5%,-1%
CC(=O)c1nn(-c2cccc(Br)c2)cc1C(=O)c1ccc(C)cc1,0%,-4%
Cc1ccc(S(=O)Cc2nc(-c3ccc(C(=O)NC(C)c4ccccc4)cc3)oc2C)cc1 (stereo not given),?,-1%
O=C1NC(c2ccccc2)=N/C1=C/c1ccco1,0%,-8%
CCn1cnc2scc(-c3ccccc3)c2c1=O,-11%,4%
CCCOc1ccc(-c2nn(-c3ccccc3)cc2/C=C2\SC(=S)N(C3CCS(=O)(=O)C3)C2=O)cc1 (stereo not given),4µM*,2%
O=C(CSc1ccc(Cl)cc1)Nc1nnc(-c2cccc([N+](=O)[O-])c2)s1,?,-2%
Cc1ccc(Nc2nc3ccccc3c3nnc(C)n23)c(C)c1,?,-6%
O=C1N/C(=N\N=C\c2cccnc2)SC1Cc1ccc(SC(F)F)cc1 (stereo not given),-24%,9%
O=C(Cc1cc(=O)oc2cc(O)ccc12)NCC1CCC(C(=O)O)CC1 (stereo not given),-87%,25µM*
C=CC[C@@H](C(=O)O)c1ccccc1,4%,2%
Nc1ccc(-c2nc3c(Cl)c(N)ccc3[nH]2)cc1,32µM*,?
CC(=O)c1ccsc1-c1c(C)cc2oc(=O)cc(-c3ccccc3)c2c1C,35µM*,1%
Cc1ccc(NC(=O)c2nnn(CC(=O)Nc3ccc(C)c(Cl)c3)c2N)c(C)c1,10µM*,1%
CCCCNC(=O)c1cc2c(=O)n3cccc(C)c3nc2n(Cc2ccncc2)c1=N,?,22µM*
COc1ccc(C(=O)/C=C/c2ccccc2)cc1,3%,-6%
O=C(/C=C/c1cccc(Cl)c1)Nn1c(-c2cccs2)nc2ccccc2c1=O,13µM*,-5%
O=C(CN1C(=O)CSc2ccc(S(=O)(=O)N3CCCC3)cc21)NCc1ccc(F)cc1Cl,-7%,0%
SMILES,Cruzain inh noDet,Cruzain Triton
Cc1ccc(/C=C/c2onc(C)c2S(=O)(=O)N2CCC(C(=O)NCc3ccc(C)o3)CC2)cc1,0%,-2%
COc1ccc(N(C)C(=O)Cn2cc(S(=O)(=O)N3CCN(c4ccccc4F)CC3)c3ccccc3c2=O)c(OC)c1,1%,-4%
Cc1cccc(-c2nc(SCCCOc3ccccc3Cl)n3[nH]c(=O)cc3n2)c1,16µM*,3%
COCCCNC(=O)c1[nH]c2cc(OC)ccc2c1Sc1ccc(C)cc1,26%,1%
C(=C\c1nc(-c2ccccc2)oc1Nc1ccc2ccccc2c1)/c1ccccc1,25µM*,3%
CCCCCn1c(N2CCN(c3cccc(Cl)c3)CC2)nc2c1c(=O)[nH]c(=O)n2C,?,-13%
N#C[C@H]1CN[C@H](N)N[C@@H]1N,4%,2%
N#CC1=C2N=C(N)c3c(sc4c3CCCCC4)N2C2=C(C(=O)CCC2)C1c1ccccc1 (stereo not given),25µM*,-1%
O=C(NCc1ccc2c(c1)OCO2)c1ccc2c(c1)N(Cc1ccccc1F)C(=O)c1ccccc1S2=O (stereo not given),?,1%
COc1nc(OC)nc(N2CCCCCC2)n1,4%,-4%
O=c1oc2ccccc2cc1-c1nc(-c2cccc(Cl)c2)cs1,-1%,0%
O=C(COC(=O)c1cc(-c2ccccc2)nc2ccccc12)Nc1ccc2c(c1)OCO2,?,-4%
C[N+](C)(C)CCN(Cc1cccs1)c1ccccn1,-3%,5%
O=C(CSc1nnnn1-c1ccc2c(c1)OCCO2)c1cccc2c1OCCO2,25µM*,0%
CS(=O)(=O)N1CCc2cc(-c3csc(NC(=O)Cc4ccccc4)n3)ccc21,?,-1%
COc1cc(Nc2nc(SCc3ccccc3Cl)nc3ccccc23)cc(OC)c1,16µM*,1%
O=C(CN1CCOCC1)Nc1nc(-c2ccc3c(c2)CCN3S(=O)(=O)c2ccccc2)cs1,?,-1%
COc1cccc(Nc2nnc(SCc3nc4ccccc4s3)s2)c1,-13%,-9%
CC(C)c1ccc(S(=O)(=O)c2cn(CC(=O)Nc3ccc(F)cc3)c3ccccc3c2=O)cc1,3%,0%
O=C(Cc1ccccc1)NC1CC(=O)N(c2ccc3c(c2)OCCO3)C1 (stereo not given),-5%,0%
COc1cccc(OCC(=O)NNC(=O)c2ccc(-c3ccccc3)cc2)c1,25µM*,1%
CC(C)C(=O)NCCc1nc2ccccc2n1CCOc1ccccc1,6%,-13%
O=C1OC(c2ccco2)=N/C1=C\c1ccc(-c2cccc(C(F)(F)F)c2)o1,13µM*,-11%
CC(C)C(NC(=O)OCc1ccccc1)C(=O)OCC(=O)N1CCCCC1 (stereo not given),1%,4%
COc1ccc(NC(=O)C2=C(C)Nc3nc(SCc4ccccc4C)nn3C2c2cc(OC)c(O)c(OC)c2)cc1 (stereo not given),10µM*,-4%
SMILES,Cruzain inh noDet,Cruzain Triton
Cc1ccc2c(c1)C1CCCC3C1N2CC(=O)N3Cc1ccccc1 (stereo not given),13µM*,-4%
CCC(=O)N1CCc2cc(S(=O)(=O)NCCC(=O)Nc3ccc(C)cc3C)ccc21,7%,-1%
O=C1OC(c2ccc(O)c(-c3ccccc3)c2)(c2ccc(O)c(-c3ccccc3)c2)c2c(Cl)c(Cl)c(Cl)c(Cl)c21,-1%,1%
COc1ccc(NCc2cc3cc4c(cc3n(CC(=O)Nc3ccc(C)cc3C)c2=O)OCO4)cc1,?,-7%
O=C(NCc1ccco1)C(Cc1ccccc1)N1C(=O)C2C3C=CC(C3)C2C1=O (stereo not given),-30%,25µM*
COc1ccc(C(=O)Nc2nc(-c3ccc([N+](=O)[O-])cc3)c(-c3ccc(OC)cc3)s2)cc1,10µM*,2%
CCn1c(=O)c(C(=O)Nc2ccccc2S(N)(=O)=O)c(O)c2ccccc21,?,-4%
COC(=O)CSc1nc2cc(OC)ccc2cc1C#N,-10%,-3%
CCn1cc(S(=O)(=O)CC(=O)Nc2ccc(C)cc2)c2ccccc21,-8%,-3%
CCOC(=O)Cn1nnnc1CN(Cc1ccc(OC)cc1)Cc1cc2cc(C)ccc2[nH]c1=O,?,-8%
COc1ccc(C(=O)N/N=C(/C)c2ccc(N3CCCCC3)cc2)cc1,?,-15%
Cc1cc(C(=O)CSc2nnc(-c3cccs3)o2)c(C)n1-c1ccccc1,25µM*,3%
Cc1ccc(CNC(=O)c2cc3c(=O)n(C)c4ccccc4c3n2C)cc1,?,10%
Cc1cc(C)n(CCc2nc3c4ccccc4nc(SCc4ccc(Cl)cc4)n3n2)n1,-1%,3%
O=C(CSc1nc2ccccc2s1)NNC(=O)Nc1ccc(Cl)c(Cl)c1,?,-8%
Cc1nn(C)c(C)c1/C=C1/SC(=S)NC1=O,3%,2%
O=C(O)[C@@H](O)c1ccc(F)cc1,4%,1%
Cc1ccc(NS(=O)(=O)c2cc(NC(=O)c3cc4c(s3)CCCC4)ccc2C)c(C)c1,32µM*,0%
